Assay outcomes from PubChem.
A selection: hits, their analogues and other compounds. The true share with any hit is near 2.7%.
SENP8 block-1: inhibitors of human SENP8 protease; Q96LD8; recombinant SENP8, Nedd8 substrate fluorescence; inhibition, % at 20 µM; 360,000 tested, 0.64% active; in the data active means inhibition mostly above about 40%, no sharp cut-off; inactive means mostly below about 27%
SENP7 block: blocks the human protease SENP7 | Q9BQF6 | recombinant SENP7, Z-RLRGG-aminoluciferin luminescence, 40 min | inhibition, % at 5 µM | 330,000 tested, 1.5% active;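 active means inhibition above about 50% at the single test dose, limit read from the data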
HSP90 inh: inhibitors of HSP90 luciferase refolding in rabbit reticulocyte lysate; luciferase refolding luminescence, 3 h; inhibition, % at 5.6 µM; 290,000 tested, 0.91% active;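 active means inhibition above the screen-wide mean plus 3 SD, computed separately per campaign, cut at about 16% in these data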;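 further: inhibitors lower the luminescence because luciferase stays unfolded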
SENP8 block-2: SENP8 protease inhibition. inhibition, % at 10 µM. 330,000 tested, 1.2% active. purified SENP8, Z-RLRGG-aminoluciferin cleavage, luminescence; in the data active means inhibition above about 50%
SENP6 inh: inhibitors of human SENP6 protease; 330,000 tested, 1.8% active; AID 2599; inhibition, % at 10 µM; Recombinant SENP6 catalytic domain, aminoluciferin luminescence;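 active means inhibition above about 50% at the single tested dose, limit read from the data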
HSP90 confirm: HSP90 inhibition, confirmation assay; shares compounds with HSP90 inh; rabbit reticulocyte lysate, luciferase refolding luminescence, 3 h; inhibition, % at 5.9 µM; 2,300 tested, 64% active; AID 1846; in the data active means inhibition above about 18%
FLuc counter: firefly luciferase inhibition, HSP90 counter-screen; shares compounds with HSP90 inh; purified native firefly luciferase, luminescence; inhibition, % at 5.9 µM; 2,300 tested, 48% active;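 active means inhibition above the mean inhibition of all tested sample wells plus 3 SD, cut at about 10% in these data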
Target sequence (P08659 whole entry, looked up): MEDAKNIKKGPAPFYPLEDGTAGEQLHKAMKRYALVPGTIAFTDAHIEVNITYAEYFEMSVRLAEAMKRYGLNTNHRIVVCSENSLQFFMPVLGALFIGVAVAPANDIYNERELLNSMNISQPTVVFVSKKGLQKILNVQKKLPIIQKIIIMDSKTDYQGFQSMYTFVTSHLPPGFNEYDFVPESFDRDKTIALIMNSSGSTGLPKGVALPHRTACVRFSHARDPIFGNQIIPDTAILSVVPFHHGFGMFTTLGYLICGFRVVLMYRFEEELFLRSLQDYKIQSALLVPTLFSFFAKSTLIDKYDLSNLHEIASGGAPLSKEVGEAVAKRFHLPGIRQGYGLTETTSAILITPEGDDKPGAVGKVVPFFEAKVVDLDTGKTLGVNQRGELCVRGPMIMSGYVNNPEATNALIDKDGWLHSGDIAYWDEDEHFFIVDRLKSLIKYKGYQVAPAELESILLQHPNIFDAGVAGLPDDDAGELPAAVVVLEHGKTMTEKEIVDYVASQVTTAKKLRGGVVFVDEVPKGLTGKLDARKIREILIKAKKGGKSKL
A number is an active result; i = inactive; nt = no result given.

SMILES | SENP8 block-1 | SENP7 block | HSP90 inh | SENP8 block-2 | SENP6 inh | HSP90 confirm | FLuc counter
Cc1cc(C)c(OCC(=O)Nc2ccccc2N2CCCCC2)c(C)c1 | i | i | nt | i | i | nt | nt
NNC(=O)Cn1cnc2ccccc21 | i | i | i | i | i | nt | nt
O=C(O)Cc1sc(N/N=C\c2ccccc2)nc1-c1ccccc1 | i | i | i | i | i | nt | nt
COc1ccc(NC(=O)O/N=C/c2ccc(Br)cc2)cc1 | i | i | i | i | i | nt | nt
Cc1nnc(SCC(=O)NC(=O)NC(C)(C)C)n1N | i | i | i | i | i | nt | nt
Cc1c(C(=O)O)cccc1-c1ccc(/C=N/n2cnnc2)o1 | i | i | 18.3 | i | i | 19.6 | i
Cn1ccnc1Sc1cc(Cl)ccc1[N+](=O)[O-] | i | i | i | i | i | nt | nt
O=C(O)c1ccc(-c2ccccc2Cl)o1 | i | i | 28.1 | i | i | 30.1 | i
O=C(Nc1ncc([N+](=O)[O-])s1)c1cccc([N+](=O)[O-])c1 | i | 100.7 | 16.4 | 97.3 | 96.1 | 59.8 | 34.4
COc1cccc(Nc2nc(-c3sc(NC(=O)c4ccco4)nc3C)cs2)c1 | i | i | i | i | i | nt | nt
O=C1N2CCSC2=NC1(Nc1ccccn1)C(F)(F)F (stereo not drawn) | i | i | i | i | i | nt | nt
COC(=O)c1ccc(N=NNc2ccccc2)cc1 | i | i | 28.4 | i | i | 46.8 | i
COc1ccc(C(=O)NCCn2cc(SCC(=O)NCC3CCCO3)c3ccccc32)cc1 (stereo not drawn) | i | i | 29 | i | i | i | i
Fc1ccc2nc(Nc3nc4cc5c(cc4s3)OCO5)sc2c1 | i | i | i | i | i | nt | nt
O=C(Nc1ccc(Br)cc1)c1ccc2ncsc2c1 | i | i | 43.2 | i | i | 44.6 | 28.4
c1cc2c(cc1Nc1nc(-c3ccc4c(c3)OCO4)cs1)OCCO2 | i | i | 37.4 | i | i | 23.5 | i
CC(C)(C)C(=O)Nc1ccc(NC(=O)c2ccco2)nc1 | i | i | 91 | i | i | 89 | 84
CCOc1ccc(Oc2c(C)oc3cc(O)ccc3c2=O)cc1 | i | i | i | i | i | nt | nt
O=C(CN1C(=O)NC2(CCCC2)C1=O)Nc1ccccc1N1CCCCC1 | i | i | nt | i | i | nt | nt
O=C(Nc1ccc(NC(=O)c2cccs2)cc1)c1cccs1 | i | i | i | i | i | nt | nt
COc1cccc(NC(=O)c2ccccc2C(F)(F)F)c1 | i | i | i | i | i | nt | nt
Cc1ccc(C(=O)Cn2c(C)cc(C)c(C#N)c2=O)cc1 | i | i | i | i | i | nt | nt
COc1ccc(N2CSC3=C(C#N)C(c4cccc(OC)c4OC)CC(=O)N3C2)cc1 (stereo not drawn) | i | i | i | i | i | nt | nt
C/C(=N\NC(=O)COc1ccc(C(C)(C)C)cc1)c1ccccc1 | i | i | i | i | i | nt | nt
Cc1ccc(OCc2ccc(C(=O)O)o2)c([N+](=O)[O-])c1 | i | 59.0 | 19.8 | 71.9 | 77.1 | 44.1 | i
SMILES | SENP8 block-1 | SENP7 block | HSP90 inh | SENP8 block-2 | SENP6 inh | HSP90 confirm | FLuc counter
Cc1c(CC(=O)NCCCC(=O)O)c(=O)oc2cc3c(cc12)CCC(C)(C)O3 | i | i | 24 | i | i | 36 | i
O=C(NCCC1=CCCCC1)c1cnsn1 | i | i | i | i | i | nt | nt
CCC(CO)Oc1cc(NCc2ccccc2)c2ncn(C(C)C)c2c1 (stereo not drawn) | i | i | nt | i | i | nt | nt
O=C(O)CSCC(=O)Nc1ccc(C2CCCCC2)cc1 | i | i | 52 | i | i | 57 | i
Cc1ccccc1C=O | i | i | nt | i | i | nt | nt
C[n+]1nc(Nc2ccccc2)sc1-c1ccc(O)cc1 | i | i | 17.1 | i | i | i | i
COCCCN1C(=O)c2ccc(C(=O)NCCc3ccccc3)cc2C1=O | i | i | 22.1 | i | i | 41.8 | 23.5
COc1ccc(/C=C/C(=O)Nc2c(C(=O)O)[nH]c3ccccc23)cc1OC | i | i | i | i | i | nt | nt
Cc1cc(NC(=O)c2ccccc2Cl)ccc1NC(=O)c1ccccc1Cl | i | i | i | i | i | nt | nt
N=c1sccn1CC(=O)Nc1ccc([N+](=O)[O-])cc1Cl | i | i | 21 | i | i | i | i
CN(CC(=O)Nc1ccc(Cl)c(C(F)(F)F)c1)C(=O)C1CCN(C(=O)c2ccc(Cl)cc2)CC1 | i | nt | nt | nt | nt | nt | nt
CCOC(=O)N1N=C(c2ccc(C)cc2)CC1(O)C(F)(F)F (stereo not drawn) | i | i | 20 | i | i | 48 | 43
O=C(NN1C(=O)C2C3C=CC(C4CC34)C2C1=O)c1cccc(Br)c1 (stereo not drawn) | i | i | i | i | i | nt | nt
O=C(N/N=C/c1cccnc1)c1ccc(NC(=O)c2ccc(Cl)cc2)cc1 | i | i | 19.5 | i | i | i | i
COc1ccc(N(C(C)C(=O)Nc2ccc(S(=O)(=O)N3CCCCC3)cc2)S(C)(=O)=O)cc1 (stereo not drawn) | i | i | 18 | i | i | i | i
COc1ccc(/C(O)=C2/C(=O)C(=O)N(Cc3ccco3)C2c2cccs2)cc1 (stereo not drawn) | i | i | i | i | i | nt | nt
COC(=O)CC1C(=O)NC(C)=C1C(=O)OC (stereo not drawn) | nt | i | 36.7 | i | i | i | i
CCOC(=O)c1c(C)[nH]c(C2=NNC(=NC3CC3)SC2)c1C | i | i | 55 | i | i | 84 | 75
COc1ccc(CNC(=O)C(NS(=O)(=O)c2ccc3c(c2)CCCN3C(C)=O)C(C)C)cc1 (stereo not drawn) | i | i | i | i | i | nt | nt
CCCC(=O)N1CCC1(C)C(=O)Nc1cccc(F)c1 (stereo not drawn) | i | nt | nt | nt | nt | nt | nt
COc1ccc(N(/N=C2\Sc3ccccc3C2=O)C(C)=O)cc1 | 51.6 | nt | 19.6 | nt | nt | 73.1 | i
O=C(CSc1ncnc2ccccc12)NCc1ccco1 | i | i | i | i | i | nt | nt
CCN(c1ccccc1)S(=O)(=O)c1ccc2[nH]cc(C(=O)NCCOC)c(=O)c2c1 | i | i | i | i | i | nt | nt
CCN(CC(=O)Nc1c(F)cccc1F)C(=O)CCNC(=O)c1ccco1 | i | i | nt | i | i | nt | nt
C=CCn1c(NS(=O)(=O)c2ccccc2)c(S(=O)(=O)c2ccc(C)cc2)c2nc3ccccc3nc21 | i | nt | 21.8 | nt | nt | 52.4 | i
SMILES | SENP8 block-1 | SENP7 block | HSP90 inh | SENP8 block-2 | SENP6 inh | HSP90 confirm | FLuc counter
COC(=O)c1ccc(NC(=S)N2CCCC2)cc1 | i | i | i | i | i | nt | nt
O=C(O)c1cc(N/N=C/c2c[nH]c3ccccc23)ccc1Cl | i | i | 40.1 | i | i | 37.6 | i
NC(=O)C1(c2ccccc2)CCOCC1 | i | i | i | i | i | nt | nt
c1ccc(Nc2ccccn2)nc1 | i | i | 25 | i | i | i | i
Cc1cc(C)nc(Nc2nc3ccccc3s2)n1 | i | i | i | i | i | nt | nt
Cc1ccc(OCc2ccc(C(=O)N3CCCC3)o2)cc1C | i | i | i | i | i | nt | nt
CCOc1ccc(-c2cc(C(=O)N/N=C(\C)c3cccnc3)c3ccccc3n2)cc1 | i | i | 28 | i | i | i | i
